From PubChem
The list is not random: actives were taken first. Their share in the collection is about 2.4%.
CHO-K1 Ca PAM: nonselective activator or artifact in parental CHO-K1 calcium assay; AID 602247; activation, % at 3 µM; ATP EC20, Fluo-8 calcium fluorescence; 0% at ATP EC20, 100% at ATP max; 0.02% of 360,000 active;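 active = activation above the run cutoff, the mean activation of all test compounds plus 3 SD, cut at about 40% in these data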;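 note: peak over basal fluorescence ratio in a 140 s read after ATP addition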
CHO-K1 Ca ag: counter-screen for M1 agonists: effect in parental CHO-K1 cells; 0.48% of 360,000 active; Fluo-8 calcium fluorescence; scaled to maximal ATP response, vehicle zero; AID 602248; activation, % at 3 µM; in the data active = activation above about 15%;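 note: untransfected CHO-K1 host cells lacking M1 receptor as counterscreen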
CHRM1 antagonist: human CHRM1 antagonism; P11229; CHO-K1 hM1, Fluo-8 calcium fluorescence, ACh EC80 antagonist; inhibition, % at 3 µM; 1.3% of 360,000 active;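 active = percent inhibition above its own plate's cutoff, namely the mean of that plate's compound wells plus 3 SD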;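 note: peak over basal fluorescence ratio during 140 s after agonist addition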
Target sequence (P11229 whole entry, looked up): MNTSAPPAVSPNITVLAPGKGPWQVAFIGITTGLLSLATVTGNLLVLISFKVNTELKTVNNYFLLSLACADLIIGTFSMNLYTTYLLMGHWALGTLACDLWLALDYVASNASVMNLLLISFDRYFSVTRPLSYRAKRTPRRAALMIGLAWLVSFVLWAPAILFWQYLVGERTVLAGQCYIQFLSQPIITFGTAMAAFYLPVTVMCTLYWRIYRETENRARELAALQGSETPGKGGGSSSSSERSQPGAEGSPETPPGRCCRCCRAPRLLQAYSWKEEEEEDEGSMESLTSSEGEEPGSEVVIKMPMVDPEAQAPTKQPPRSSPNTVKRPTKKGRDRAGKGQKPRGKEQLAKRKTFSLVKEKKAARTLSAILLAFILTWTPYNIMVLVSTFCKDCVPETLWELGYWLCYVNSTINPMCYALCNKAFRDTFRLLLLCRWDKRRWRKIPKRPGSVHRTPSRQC
CHRM1 agonist: agonists of human M1 muscarinic receptor | AID 588814 | activation, % at 3 µM | CHO-K1 hM1, Fluo-8 calcium fluorescence, agonist mode; 0% DMSO, 100% acetylcholine EC100 | P11229 | 0.33% of 360,000 active;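 active = activation above the run's mean compound activation plus 3 SD, cut at about 16% in these data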;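 note: peak over basal fluorescence ratio within a 140 s kinetic read after compound addition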
CHO-K1 Ca antag: M1 antagonist counterscreen hit in parental CHO-K1 cells; inhibition, % at 3 µM; 0.6% of 360,000 active; ATP-induced calcium, Fluo-8 fluorescence;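 active = inhibition above a per-plate cutoff, the plate's mean sample inhibition plus 3 SD, cut at about 24% in these data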
CHRM1 PAM: human CHRM1 positive allosteric modulation; CHO-K1 hM1, Fluo-8 calcium fluorescence, ACh EC20; 0% = ACh EC20, 100% = maximal ACh; activation, % at 3 µM; 0.088% of 360,000 active; in the data active = activation above about 19%, passing the limit was not always enough
Each line names hits and unclear results; the compound was inactive in the other large screens.

C[C@H](CO)N1C[C@H](C)[C@@H](CN(C)S(=O)(=O)c2cn(C)cn2)Oc2ccc(NC(=O)Nc3ccccc3)cc2C1=O	none
Cc1nnsc1SCCNC(=O)Nc1ccc(Cl)cc1	CHRM1 antagonist 37
O=C(O)c1cn(C2CC2)c2cc(N3CCN(S(=O)(=O)c4ccc5c(c4)OCCO5)CC3)c(F)cc2c1=O	none
O=C(CCNC(=O)c1ccco1)NCCN1C(=O)S/C(=C\c2ccc(F)cc2)C1=O	none
O=[N+]([O-])c1ccc(NC(=S)NCCc2ccccc2)cc1	CHRM1 antagonist 39
COCc1cc(C)nc(SCC[N+](C)(C)CC(=O)c2ccc(Br)cc2)c1C#N	CHRM1 antagonist 70.4
Cc1ccc(C(=O)NCC(=O)N/N=C/c2cccs2)cc1C	none
Cc1ccc(S(=O)(=O)NC(=O)c2cc(C)n(C3CC3)c2C)cc1	none
O=C(NCc1ccc2c(c1)OCO2)c1nc(Cn2cc(Br)cn2)no1	none
Cc1cccc(CCNC(=O)C2CCN(S(=O)(=O)c3ccccc3)CC2)c1	none
CN(C)CCOCCOc1ccc(Cl)cc1C(C)(C)C	none
CSc1cc(C)c(OCC(=O)Nc2c(C)nn(C)c2C)c(C)c1	none
COC(=O)[C@]1(CC(C)C)N[C@H](c2ccc(-c3ccc(C(C)=O)cc3)cc2)[C@@H]2C(=O)N(C)C(=O)[C@@H]21	CHRM1 PAM 29.5
Cn1ncc([N+](=O)[O-])c1C(=O)Nc1ccccc1C#N	none
Cn1c(=O)c2c(nc(Cl)n2CC(=O)NC2(C#N)CCCCC2)n(C)c1=O	none
O=C(Nc1ccc(Cl)c(Cl)c1)OCc1cccnc1	CHRM1 antagonist 33, CHO-K1 Ca antag 27
O=C(CCC(=O)N(CC(=O)NC1CCCC1)C1CCCCC1)Nc1ccccn1	CHO-K1 Ca antag 26.8
CC(C(=O)NCC1(c2ccccc2)CCCC1)N1CCCC1 (stereo not given)	CHRM1 antagonist 97
Cc1c(NC(=O)c2ccc(N(C)S(=O)(=O)c3ccccc3)cc2)c(=O)n(-c2ccccc2)n1C	none
COc1cccc(C(=O)N(CN2CCCC2=O)c2ccccc2OC)c1	CHO-K1 Ca antag 27.8
COc1cc2c(cc1OC)CN(C(=O)/C=C/c1cccc([N+](=O)[O-])c1)CC2	none
C=C(C)COc1ccc(-c2ncnc(C(F)(F)F)c2-c2ccccc2)c(O)c1	CHRM1 antagonist 37
Cc1nc2c(OCc3ccc(C(F)(F)F)cc3)cccn2c1N(C)CC1CC1	CHRM1 antagonist 36
CCCCOc1ccc(C(O)(CCN2CCOCC2)c2ccccc2)cc1 (stereo not given)	none
Cc1nc2c(OCc3ccc(C#N)cc3)cccn2c1N(C)C(=O)CCC1CCCC1	CHRM1 antagonist 39.6
O=c1[nH]nc(Cc2ccc(-c3cccc(Cl)c3)o2)c2ccccc12	CHO-K1 Ca antag 24.4
CC1(C)Cc2noc(N)c2C(C)(C)N1O	CHO-K1 Ca antag 25
CC[n+]1c(-c2ccc(C)cc2)csc1Nc1c(C)n(C)n(-c2ccccc2)c1=O	CHRM1 antagonist 35
COc1ccc(CNC(=O)CCn2c(C)csc2=O)cc1	none
Cc1cccc(OCC(=O)OCC(=O)Nc2sccc2C(N)=O)c1	CHO-K1 Ca ag 20
O=C(CSc1nnc2n1CCCN2)c1ccc([N+](=O)[O-])cc1	CHO-K1 Ca ag 19
CCn1c2ccc(C)cc2c2nnc(SCCN3CCCCC3)nc21	CHRM1 antagonist 36.7
CCN(C(=O)C1CCN(c2nc(-c3ccc(OC)cc3)no2)CC1)c1ccc(OC)cc1	CHRM1 antagonist 41.8
Cc1cc(NC(=O)CN2C(=O)NC(CC(C)C)C2=O)ccc1Br (stereo not given)	none
C=CCNC(=S)NNC(=O)c1ccccc1OCC	none
Cn1c(CN2CCOCC2)nc2cc(NC(=O)COc3ccccc3)ccc21	none
Cc1ccccc1-n1ncc2c1CC(C)(C)CC2NC(=O)CN1CCCC1=O (stereo not given)	none
O=C(Nc1nc2ccccc2s1)C1c2ccccc2Oc2ccccc21	none
N#Cc1c(SCC(N)=O)nc(-c2ccccc2)c2c1CCCC2	none
CCCn1cc(CN2CCC(n3nccc3NC(=O)C(OC)c3ccccc3)CC2)c(C)n1 (stereo not given)	none
Cc1cc(N2CCCC2=O)cc(C)c1S(=O)(=O)NCCOc1ccc(C(C)(C)C)cc1	CHRM1 antagonist 39, CHO-K1 Ca antag 27
COc1ccc(NC(=O)CSc2nnc(-c3ccoc3C)n2CC2CCCO2)cc1 (stereo not given)	CHRM1 antagonist 27
Cc1c(NC(=O)c2ccc(S(=O)(=O)N3CC(C)OC(C)C3)cc2)c(=O)n(-c2ccccc2)n1C (stereo not given)	CHO-K1 Ca antag 32
O=C(NCC1(N2CCCCC2)CCCCC1)c1ccc(NS(=O)(=O)c2ccccc2)cc1	CHO-K1 Ca antag 28
Cc1cccc(/C(N)=N/OC(=O)CCc2ccccc2)c1	CHRM1 antagonist 31.5
COC(=O)c1cc2ccsc2n1Cc1nc(-c2ccc(OC)cc2)oc1C	CHRM1 antagonist 45
Cc1cc(=O)n2nc(N3CCCC(C(=O)N4CCOCC4)C3)sc2n1 (stereo not given)	none
Cc1ncc(CN2CCCC(C(=O)Nc3ccc(-c4cccc(F)c4)cc3)C2)n1C (stereo not given)	CHRM1 antagonist 31.6
CCOC(=O)C1(C)CCN1C(=O)c1ccc(SC(F)(F)F)cc1 (stereo not given)	none
COc1ccccc1C(CNC(=O)CN1C(=O)NC(C)(c2ccc3ccccc3c2)C1=O)N1CCCC1 (stereo not given)	CHRM1 antagonist 65
CCn1c(SCCN2CCCCC2)nnc1-c1ccc(S(=O)(=O)N2CCOCC2)cc1	CHRM1 antagonist 93
Cc1nnc(-c2cnn(C)c2N)n1CCCN1CCOCC1	none
CN1C[C@@H]2C[C@@H](C3=Cc4cc(Cl)ccc4OC3)N3CCC[C@@]23C1=O	none
CC(=O)C1(C)C(=O)N(c2ccc(C)cc2)C(=O)N1c1ccc(C)cc1 (stereo not given)	none
COc1cc2c(cc1OC)C(c1ccc([N+](=O)[O-])cc1)N(C(C)=O)CC2 (stereo not given)	CHO-K1 Ca ag 15.8
COc1ccc(N2C(=O)C(CC(=O)Nc3ccccc3)N(Cc3ccccn3)C2=S)cc1 (stereo not given)	none
COCCn1c(CN2CCN(c3ccccc3)CC2)nc2c1c(=O)n(C)c(=O)n2C	CHRM1 antagonist 32.9
CC1(C)CC(=O)C(C=NCCN2CCN(CCCCS(=O)(=O)O)CC2)=C(O)C1	CHO-K1 Ca antag 25
CCOC(=O)c1c(C)[nH]c(C)c1S(=O)(=O)N1CCN(c2cccc(C)c2)C(C)C1 (stereo not given)	none
CCCn1c(CN2CCN(C(=O)OCC)CC2)nc2cc(NC(=O)CC)ccc21	none
COCCN1C[C@@H](CO)O[C@@H](n2cnc3c(N(C)C(C)C)ncnc32)C1	none
CSc1ccccc1OCc1cc(C(=O)N2CCC(Oc3cccnc3)CC2)no1	CHRM1 antagonist 39
